Test results reported in PubChem BioAssay (NCI).
Compounds without any hit were thinned out: in the full panel of roughly 83,000, 20% have a hit.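 48-hour exposure, single concentration, 96-well plates; percent growth endpoint where 0 means no net growth. Active: below 10.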 A number with no mark means an inactive call. Calls of active or inactive are those of the source.

Key:
Assay in all cases: NCI-60 one-dose screen, 48 h (100 = growth as untreated, 0 = no growth, -100 = all killed)
Conditions in all cases: 10 µM unless noted
[1] = test system: HCT-15 colon
[2] = test system: HT29 colon
[3] = test system: SNB-19 CNS
[4] = test system: U251 CNS
[5] = test system: PC-3 prostate
[6] = test system: SK-MEL-5 melanoma
[7] = test system: UACC-62 melanoma
[8] = test system: LOX IMVI melanoma
[9] = test system: SK-MEL-28 melanoma
[10] = test system: SK-MEL-2 melanoma
[11] = test system: EKVX NSCLC
[12] = test system: UO-31 renal
[13] = test system: TK-10 renal
[14] = test system: ACHN renal
[15] = test system: CAKI-1 renal
[16] = test system: A498 renal
[17] = test system: CCRF-CEM leukemia
[18] = test system: MOLT-4 leukemia
[19] = test system: SN12C renal
[20] = test system: SNB-75 CNS

N#C/C(=C\c1cccc2cnccc12)N1N=NC2C=CC=CC21 (centres undefined)
growth [1]: 13.5% | growth [2]: 12.7% | growth [3]: 66% | growth [4]: 70.6% | growth [5]: 47.9% | growth [6]: 46.4% | growth [7]: 37.1% | growth [8]: 11.7% | growth [9]: 43.8% | growth [10]: 61.3% | growth [11]: 40.4% | growth [12]: 27.2% | growth [13]: 55.6% | growth [14]: 19.2% | growth [15]: 27% | growth [16]: 38.5% | growth [17]: 10.2% | growth [18]: 31.7%

CCCS(=O)(=O)Nc1cccc(Nc2ncnc3cc(NC(=O)CCl)ccc23)c1Cl
growth [1]: -26.7% (active) | growth [2]: -63.4% (active) | growth [3]: 0.0363% (active) | growth [4]: -93.3% (active) | growth [5]: -25.7% (active) | growth [6]: -85.3% (active) | growth [7]: -66.2% (active) | growth [8]: -83.9% (active) | growth [9]: -22.8% (active) | growth [10]: -32.1% (active) | growth [11]: -14.9% (active) | growth [19]: -76% (active) | growth [12]: -95% (active) | growth [13]: -36.4% (active) | growth [14]: -94.4% (active) | growth [15]: -74.6% (active) | growth [16]: 9.01% (active) | growth [17]: 3.74% (active) | growth [18]: 4.33% (active)

Cc1ccc(Nc2nc(N)nc(N)c2N=O)cc1Cl
growth [1]: 70.6% | growth [2]: 64.3% | growth [3]: 97.5% | growth [4]: 87% | growth [5]: 70.8% | growth [6]: 93.5% | growth [7]: 84.6% | growth [8]: 65.4% | growth [9]: 93.5% | growth [10]: 85.8% | growth [11]: 81.5% | growth [19]: 90% | growth [12]: 56.5% | growth [13]: 96.2% | growth [14]: 72.2% | growth [15]: 82.2% | growth [16]: 119% | growth [17]: 89.8% | growth [18]: 68.7%

CC(=O)Oc1ccccc1C(=O)N(Cc1ccc2c(Cl)cc(Cl)c(O)c2n1)c1ccccc1
growth [1]: 23.8% | growth [2]: 89.4% | growth [3]: 42% | growth [4]: 27.6% | growth [5]: 34% | growth [6]: 41.5% | growth [7]: 29.3% | growth [8]: 38.5% | growth [9]: 58.3% | growth [10]: 66.7% | growth [11]: 37.4% | growth [19]: 46.8% | growth [12]: 29.9% | growth [13]: 81.3% | growth [14]: 33.8% | growth [15]: 38.9% | growth [16]: 57.6% | growth [17]: 31.3% | growth [18]: 38.7%

CC(C)c1nc(N(C)S(C)(=O)=O)nc(-c2ccc(F)cc2)c1/C=C/C(=O)C[C@@H](O)CC(=O)O
growth [1]: 108% | growth [2]: 85.6% | growth [3]: 105% | growth [4]: 105% | growth [5]: 97.6% | growth [6]: 105% | growth [7]: 99.5% | growth [8]: 101% | growth [9]: 112% | growth [10]: 81.1% | growth [11]: 107% | growth [19]: 110% | growth [12]: 93.1% | growth [13]: 88.4% | growth [14]: 108% | growth [15]: 98.5% | growth [16]: 106% | growth [17]: 102% | growth [18]: 107%

COc1nc2ccccc2cc1/C=[N+](\[O-])c1ccccc1
growth [1]: 19% | growth [2]: 70% | growth [3]: 81.8% | growth [4]: 56% | growth [5]: 60.3% | growth [6]: 73.4% | growth [7]: 62.8% | growth [8]: 40.1% | growth [9]: 101% | growth [10]: 87.8% | growth [11]: 87% | growth [19]: 59.1% | growth [13]: 79.6% | growth [14]: 86.1% | growth [15]: 79.8% | growth [16]: 90.3% | growth [17]: 13.1%

CN1CCN(Cc2ccc(NC(=O)c3cncc(C#Cc4c(N)ncc5c(F)cccc45)c3)cc2C(F)(F)F)CC1
growth [1]: -83.7% (active) | growth [2]: -77.1% (active) | growth [20]: -81% (active) | growth [3]: -97% (active) | growth [4]: -88.4% (active) | growth [5]: -69.2% (active) | growth [6]: -87.2% (active) | growth [7]: -93.3% (active) | growth [8]: -96.1% (active) | growth [9]: -86.5% (active) | growth [11]: 10.6% | growth [19]: -92.6% (active) | growth [12]: -86.2% (active) | growth [13]: -95.1% (active) | growth [14]: -79% (active) | growth [15]: -70.4% (active) | growth [16]: -1.72% (active) | growth [17]: -39.8% (active) | growth [18]: -72.4% (active)

CC(C)CCc1nc2ccc(NCc3ccc(OCCN4CCC(C)CC4)cc3)cc2[nH]1
growth [1]: 67.4% | growth [2]: 40.3% | growth [3]: 88.6% | growth [4]: 71.6% | growth [5]: 61.4% | growth [6]: 84.9% | growth [7]: 82.5% | growth [8]: 59.6% | growth [9]: 75.7% | growth [10]: 110% | growth [11]: 78.5% | growth [19]: 69.9% | growth [12]: 57.4% | growth [13]: 111% | growth [14]: 97.3% | growth [15]: 64.8% | growth [16]: 79.3% | growth [17]: 67.3% | growth [18]: 62.3%

Cc1cc(C(=O)Nc2cc(Nc3ncccc3-c3ncnc4nc[nH]c34)ccc2F)cc(C(C)(C)C#N)c1
growth [1]: 42.7% | growth [2]: 24.1% | growth [3]: 61.8% | growth [4]: 51.1% | growth [5]: 57.8% | growth [6]: 27.1% | growth [7]: 3.75% (active) | growth [8]: -9.5% (active) | growth [9]: 10.9% | growth [10]: 8.76% (active) | growth [11]: 56% | growth [19]: 50.6% | growth [12]: 10.1% | growth [13]: 60.8% | growth [14]: 30.5% | growth [15]: 25.1% | growth [16]: -22.8% (active) | growth [17]: 42.4% | growth [18]: 53.2%

N#CC1=C(N)Oc2c(ccc3ccccc23)C1c1cc2ccccc2n2nnnc12 (centres undefined)
growth [1]: 11.8% | growth [2]: 8.73% (active) | growth [20]: 8.82% (active) | growth [3]: 26.2% | growth [4]: 18.7% | growth [5]: 10.1% | growth [6]: 7.97% (active) | growth [7]: 25.4% | growth [8]: 24.5% | growth [9]: 39.3% | growth [11]: 52.1% | growth [19]: 27.3% | growth [12]: 25.9% | growth [13]: 37.3% | growth [14]: 22.7% | growth [15]: 31.6% | growth [16]: -2.46% (active) | growth [17]: -5.43% (active) | growth [18]: 10.6%

COC1=C(OC)C(=O)C(CCCCCCCCCCO)=C(C)C1=O
growth [1]: 79.7% | growth [2]: 105% | growth [3]: 93% | growth [4]: 58.3% | growth [5]: 69.5% | growth [6]: 45% | growth [7]: 59.4% | growth [8]: 11.5% | growth [9]: 102% | growth [10]: 49.8% | growth [11]: 89.8% | growth [19]: 57.6% | growth [12]: 70.2% | growth [13]: 112% | growth [14]: 60.5% | growth [15]: 61% | growth [16]: 103% | growth [17]: 29.1% | growth [18]: 28.1%

CCN1C(=O)N(CC)C2C1NN=c1s/c(=C\c3ccccc3)c(=O)n12 (centres undefined)
growth [1]: 11% | growth [2]: 3.09% (active) | growth [3]: 27.1% | growth [4]: 8.08% (active) | growth [5]: 23.9% | growth [6]: -9.58% (active) | growth [7]: 24.3% | growth [8]: 15.9% | growth [9]: 60.6% | growth [10]: 42.5% | growth [11]: 47.1% | growth [19]: 26.5% | growth [12]: 37.9% | growth [13]: 65.6% | growth [14]: 30.2% | growth [15]: 27.1% | growth [16]: 9.75% (active) | growth [17]: 6.04% (active) | growth [18]: 10.9%

O=C(Cn1cc(CSc2nc3ccccc3o2)nn1)Nc1ccc([N+](=O)[O-])cc1
growth [1]: 106% | growth [2]: 93.9% | growth [3]: 96.3% | growth [4]: 97.9% | growth [5]: 92% | growth [6]: 99.1% | growth [7]: 68.5% | growth [8]: 94.5% | growth [9]: 105% | growth [10]: 106% | growth [11]: 104% | growth [19]: 102% | growth [12]: 78.8% | growth [13]: 104% | growth [14]: 95.2% | growth [15]: 82% | growth [16]: 101% | growth [17]: 105%

CCOC(=O)C1=C(C)N(C)C(=O)N(C)C1c1ccccc1 (centres undefined)
growth [1]: 102% | growth [2]: 97.8% | growth [3]: 93.8% | growth [4]: 99.3% | growth [5]: 92.7% | growth [6]: 93.3% | growth [7]: 86.7% | growth [8]: 96.1% | growth [9]: 124% | growth [10]: 106% | growth [11]: 97.2% | growth [19]: 91.6% | growth [12]: 78.7% | growth [13]: 106% | growth [14]: 95.9% | growth [15]: 90.6% | growth [16]: 86.8% | growth [17]: 86.6% | growth [18]: 104%

COc1cccc(-c2cc(-c3ccc(Nc4nc(Nc5ccc(Cl)cc5)nc(Nc5ccc(Cl)cc5)n4)cc3)nc(N)c2C#N)c1
growth [1]: 22.8% | growth [2]: 16.8% | growth [3]: 106% | growth [4]: 3.83% (active) | growth [5]: -5.44% (active) | growth [6]: 13% | growth [7]: 76.4% | growth [8]: -33.6% (active) | growth [9]: -59.7% (active) | growth [10]: 37.7% | growth [11]: 34.3% | growth [19]: 79% | growth [12]: -66.8% (active) | growth [13]: -53.4% (active) | growth [14]: 33.1% | growth [15]: 37.3% | growth [16]: 80.5% | growth [17]: 5.11% (active) | growth [18]: 7.5% (active)

COc1ccc(-c2nc(SCCC(C)C)nc(N/N=C(/C)c3ccc(N)cc3)c2C#N)cc1
growth [1]: 97.6% | growth [2]: 104% | growth [3]: 81.6% | growth [4]: 90.3% | growth [5]: 96.5% | growth [6]: 99.5% | growth [7]: 87.5% | growth [8]: 91.6% | growth [9]: 121% | growth [11]: 93.4% | growth [19]: 75.1% | growth [12]: 69.3% | growth [13]: 104% | growth [14]: 92.9% | growth [15]: 81.8% | growth [16]: 90.9% | growth [17]: 95.8% | growth [18]: 95.4%
